A number with no mark means an inactive call. Calls come from the whole dose curve; as a rule, active = well fitted curve in the direction sought with a large enough effect; inconclusive = small, poorly fitted or top-dose-only effect, or another doubt; inactive = no such curve, though single readings can be large or run the other way.

A short description of the test: Quantitative high throughput screen to test cell viability of anti-malarial compounds targeting the delayed death phenotype. The conditions noted are these: HepG2 viability, CellTiter-Glo luminescence, 48 h. The source says:
NIH Molecular Libraries Probe Production Network [MLPCN] NIH Chemical Genomics Center [NCGC] MLPCN Grant: R21 NS059500 Assay Provider: David Fidock and Eric Ekland, Columbia University The goal of this screen is to measuer the cytoxoxicity (against HepG2 cell line) of a set of anti-malarial compounds that target the delayed death pheonotype, by inhibiting the development of the apicoplast in the malarial parasite Plasmodium falciparum (described below) The biochemical processes that make this organelle essential for erythrocytic stage parasites are not well understood. However, antibiotics, such as azithromycin and tetracycline, which target the apicoplast translational machinery, have a potent antimalarial effect. […] We have developed a cell-based assay that measures parasite growth based on the expression of an integrated copy of a firefly luciferase reporter. To detect small molecules that cause this 'delayed death' phenotype, erythrocytes infected with the luciferase-expressing parasites were incubated with compounds for either one or two generations, corresponding to 48 and 96 hours, respectively. Compounds that inhibit parasite growth in the second generation, but not the first, should be enriched in antimalarials that target the apicoplast. Growth inhibition is detected by a decrease in luciferase activity
Cells were plated at a density of 2000 cells/well/5uL in 1536 well white tissue culture plate with culture medium. Triplicate plates were prepared. Plates were incubated at 37C, 5% CO2 for 5 hours and then 23nL of compounds and positive control were transferred to the assay plates. Tetraoctylammonium bromide was added as a positive control. Plates were then incubated at 37C, 5% CO2 for 48 hours. 5 uL of CellTitler-Glo buffer was added to each well and then incubated for 30 min at room temperature. Luminescence was measured using ViewLux (1 second, slow, 2X).
On the technique in general: Cellular ATP, detected with luciferase, serves as a proxy for viable cell number.
As to `COCCNC(=O)c1cccc(OC2CCN(Cc3cccc(SC)c3)CC2)c1`, the max response is -0.53%.
Then `COc1ccc2c(ccc[n+]2CC(=O)c2ccccc2)c1`, with 5.11%; and `CCCCOc1ccc(N2C(N)=NC(N)=NC23CCCCC3)cc1`, with -12%.
`COc1ccc(NC(=S)N2CCC(Cc3ccccc3)CC2)cc1OC`: the max response is 0.57%.
Consider `c1csc(CNc2ncnc3nc[nH]c23)c1`, for which the max response is 12.9%.
For `O=C(Nc1ccccc1N1CCOCC1)c1cccc(S(=O)(=O)N2CCOCC2)c1`, the max response was 0.827%.
On to `CCc1nc(SCC(=O)Nc2ccc(N(C)C)cc2)n[nH]1`, for which the max response is 1.4%.
In the case of `COc1ccc(Nc2nnc(-c3ccc(C)cc3)c3ccccc23)cc1C(=O)N1CCCCC1`, the max response is -6.06%.
`CCOc1ccc(S(=O)(=O)Nc2cc(S(=O)(=O)N(CC)CC)ccc2N2CCCC2)cc1`: the max response was -26.9%.
For `CCN(CC)C(=O)COc1coc(CN2CCN(c3cccc(Cl)c3)CC2)cc1=O`, the max response was 3.88%.
Take `CO[C@@H]1[C@@H](OC2OC(C)C(OC3CC(C)(O)C(OC(=O)CC(C)C)C(C)O3)C(N(C)C)C2O)[C@@H](CC=O)C[C@@H](C)C(=O)/C=C\C2O[C@H]2C[C@@H](C)OC(=O)C[C@H]1OC(C)=O` (stereo not given in full): the max response was 14.6%.
In the case of `COc1ccc(NC(=O)NC2CCCCCCC2)c(OC)c1`, the max response was -2.67%.
Consider `CCCc1c(CC)c(=N)c2ccccc2n1C`, for which the max response is 13.6%.
As for `O=C(c1ccc([N+](=O)[O-])cc1)n1nc(-c2ccccc2)nc1NCc1ccc(F)cc1`, the max response was 17.5%.
As to `CCCc1cc(=O)oc2cc(OC(C)C(=O)NCc3ccccn3)c(Cl)cc12` (stereo not given), the max response is 11.2%.
Consider `Cc1c(F)c(N2CCNC(C)C2)cc2c1c(=O)c(C(=O)O)cn2C1CC1` (stereo not given), for which the max response is 12.4%.
`CN(C)S(=O)(=O)c1cc(NC(=O)C2=COCCO2)ccc1Cl`: the max response is 13.5%.
Regarding `CCOc1ccc(NC(=O)C[n+]2ccc(N(C)C)cc2)cc1`, the max response is 8.12%.
For the compound `COc1cccc(CN2CCN(c3nc4nonc4nc3N3CCCCC3)CC2=O)c1`, the max response is 15.7%.
On to `CN(C)c1ccc(CN(C(=O)c2ccccc2Br)C2CCS(=O)(=O)C2)cc1` (stereo not given), for which the max response is 14.8%.
`COc1ccc2cc3cc(C(=O)Nc4ccc5c(c4)OCO5)oc3nc2c1`: the max response is -29.2%.
Consider `COc1ccccc1N1CCN(CCC(=O)Nc2ccc(F)cc2)CC1`, for which the max response was 6.7%.
On to `O=C(CNC(=O)C1CCCCC1)OC(C(=O)c1ccccc1)c1ccccc1` (stereo not given), for which the max response is 20.4%.
As for `COc1ccc(C(=O)N2CCN(S(=O)(=O)c3ccc(C)cc3C)CC2)cc1OC`, the max response was -11.6%.
Consider `CCCCN(CCCNC(=O)c1ccc(CS(=O)(=O)c2ccc(OC)cc2)o1)Cc1ccccc1`, for which the max response was -1.11%.
As to `Cc1ccc(-n2c(-c3ccc(Cl)cc3)c[n+]3c2CCC3)cc1`, the max response is -10.3%.
On to `Cc1ccc(S(=O)(=O)Nc2ccc(C(=O)Nc3ccncc3)cc2)cc1`, for which the max response is 5.11%.
Consider `Cc1ccc(CN2CCC(n3nccc3NC(=O)c3ccccc3C)CC2)o1`, for which the max response was 13.2%.
For the compound `O=C(NCc1cccnc1)c1ccc(NS(=O)(=O)c2ccccc2)cc1`, the max response was -0.715%.
Turning to `CC1=Nc2cc(C(=O)N3CCCC3)ccc2Sc2ccc(C)cc21`, the max response is 5.45%.
Take `CCOc1ccc(C(=O)Nc2ccc(N3CCN(C)CC3)cc2)cc1`: the max response is 8.06%.
Turning to `Cc1sc2nc[nH]c(=O)c2c1-c1ccc(Cl)cc1`, the max response is 3.87%.
For `N#Cc1cccc(NC(=O)Cn2c3[n+](c4ccc(C(F)(F)F)cc42)CCCCC3)c1`, the max response is 14.7%.
Then `CCC(=O)OC1C(N(C)C)CC(C)O[C@H]1O[C@H]1[C@H](C)[C@@H](O[C@H]2CC(OC)[C@@H](O)C(C)O2)[C@H](C)C(=O)O[C@@H](CC)[C@](C)(O)[C@@H](O)[C@H](C)C(=O)[C@@H](C)C[C@]1(C)O` (stereo not given in full), with 10.5%; and `Brc1cccc(OCCCCN2CCCCC2)c1`, with -6.02%; and `CCOC(=O)c1ccc2c(c1)n(CC)c(/C=C/N(C)c1ccccc1)[n+]2CC`, with -1.94%.
As to `CCCCN(CCCNC(=O)C1CCN(C(=O)c2cc3sccc3n2C)CC1)Cc1ccccc1`, the max response was 0.234%.
Take `CC(C)C(=O)NCCSc1c[nH]c2ccccc12`: the max response was -11.2%.
For the compound `COc1ccc(CNC(=O)C2CCC(CNS(=O)(=O)c3cccc4cccnc34)CC2)cc1` (stereo not given), the max response was 4.48%.
Take `Clc1ccc(-c2c[n+](Cc3ccc(Cl)cc3Cl)c3n2CCCCC3)cc1`: the max response was -16.1%.

The values are drawn from PubChem BioAssay AID624206 (National Center for Advancing Translational Sciences (NCATS), 2012).
